Assay [1] is described as follows: ATG_PXRE_CIS: Attagene CIS-FACTORIAL HepG2 Assay for human Pregnane X Receptor Element (PXRE) (AID 2282957). Conditions: HepG2 Attagene CIS-FACTORIAL PXRE reporter, mRNA; actives raise or lower the signal. In short, it runs like this:
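Transfect HepG2 with MRTUs (cis promoter elements); dose chemical, incubate 24 h; isolate RNA, RT with oligo(dT), PCR, 6-FAM label, HpaI cut, CE. Gain/loss fit vs DMSO.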

Assay [2] is described as follows: ATG_RORE_CIS: Attagene CIS-FACTORIAL HepG2 Assay for human RAR-related Orphan Receptor Element (RORE) (AID 2282959). Conditions: HepG2 Attagene cis-factorial RORE reporter, mRNA; actives raise or lower the signal. In short, it runs like this:
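Transient MRTU transfection of human HepG2 liver cells (FuGene 6); 24 h compound exposure; TriZol RNA, oligo(dT) RT, PCR, FAM labeling, HpaI cut, CE fragment analysis. DMSO = negative control/baseline.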

Assay [3] can be described thus: ATG_Sox_CIS: Attagene CIS-FACTORIAL HepG2 Assay for human SRY-box transcription factor (SOX) (AID 2282960). Conditions: HepG2 Attagene cis-factorial SOX reporter, mRNA; actives raise or lower the signal. The procedure, abridged:
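Endogenous factor activity in human liver HepG2 cells carrying transfected cis-regulated reporter units. RNA taken 24 h post-dose, reverse-transcribed, PCR-amplified and sized by capillary electrophoresis. Gain or loss of signal fitted relative to DMSO.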

For assay [4], the target named is Transcription factor Sp1 (Homo sapiens) (UniProt P08047). Description: ATG_Sp1_CIS: Attagene CIS-FACTORIAL HepG2 Assay for human Specificity Protein 1 (Sp1) (AID 2282961). Conditions: HepG2 Sp1 cis-reporter transcription, actives raise or lower the signal. The procedure, abridged:
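Transient MRTU-transfected HepG2, 24 h compound exposure. Total RNA → oligo(dT) RT → PCR of reporter → 6-FAM primer extension → HpaI digest → CE. Endpoint fitted both directions vs DMSO.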

The nature of assay [5]: ATG_SREBP_CIS: Attagene CIS-FACTORIAL HepG2 Assay for human Sterol Regulatory Element Binding (SREBP) (AID 2282962). As to conditions: HepG2 Attagene cis-factorial SREBP reporter, mRNA; actives raise or lower the signal. The procedure, abridged:
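HepG2 cells transiently transfected with multiplexed cis-element reporter units report endogenous transcription factor activity. After 24 h of chemical exposure, reporter mRNA was quantified by RT-PCR, 6-FAM labelling, HpaI digestion and capillary electrophoresis; bidirectional fits used DMSO as baseline.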

The target of assay [6] is Signal transducer and activator of transcription 3 (Homo sapiens) (UniProt P40763). Kind of assay: ATG_STAT3_CIS: Attagene CIS-FACTORIAL HepG2 Assay for human Signal Transducer and Activator of Transcription 3 (STAT3) (AID 2282963). As to conditions: HepG2, Attagene cis-factorial STAT3 reporter transcription; actives raise or lower the signal. The procedure, abridged:
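After a 24 h compound incubation, total RNA from MRTU-transfected HepG2 cells was converted to cDNA and reporter sequences PCR-amplified, labelled and profiled by capillary electrophoresis. Gain and loss of signal were referenced to DMSO.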

A short description of assay [7]: ATG_TA_CIS: Attagene CIS-FACTORIAL HepG2 Assay for human TA Basal Promoter (AID 2282964). As to conditions: HepG2 Attagene CIS-factorial TA basal promoter reporter; actives raise or lower the signal. In short, it runs like this:
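Multiplexed mRNA reporter assay, HepG2, 24 h. Reporter cDNA amplified, 6-FAM primer-extended, HpaI-cut, CE-sized; DMSO = negative control and baseline.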

Assay [8] is described as follows: ATG_TCF_b_cat_CIS: Attagene CIS-FACTORIAL HepG2 Assay for human T-Cell-Factor with beta-catenin (TCF/b-cat) (AID 2282965). As to conditions: HepG2 TCF/beta-catenin cis-reporter transcription, actives raise or lower the signal. In short, it runs like this:
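Endogenous transcription factor activity is captured through cis-promoter reporter constructs transiently introduced into human HepG2 liver cells. Induced reporter mRNA is measured after 24 h and fitted bidirectionally relative to DMSO.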

A short description of assay [9]: ATG_TAL_CIS: Attagene CIS-FACTORIAL HepG2 Assay for human TAL Basal Promoter (AID 2282966).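 Note: background control endpoint measuring basal TAL promoter reporter mRNA not a specific factor.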 As to conditions: HepG2 Attagene cis-factorial TAL promoter reporter; actives raise or lower the signal. In short, it runs like this:
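Fluorescence of labelled reporter cDNA fragments, resolved by capillary electrophoresis, gave the readout. Human HepG2 liver cells carried transiently transfected cis-element reporter units and were treated for 24 hours; activity was fitted bidirectionally against DMSO.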

“And” between values parts separate entries of the source, which are not always exact repeats. Identical values can stand only once. The source made the active and inactive calls. Rule for the calls: active = hit-call score of the fitted dose curve at least 0.9, where 1 is the maximum; inactive = score below 0.9.

Chain of Transcription factor Sp1 (Homo sapiens) (P08047 whole entry, looked up): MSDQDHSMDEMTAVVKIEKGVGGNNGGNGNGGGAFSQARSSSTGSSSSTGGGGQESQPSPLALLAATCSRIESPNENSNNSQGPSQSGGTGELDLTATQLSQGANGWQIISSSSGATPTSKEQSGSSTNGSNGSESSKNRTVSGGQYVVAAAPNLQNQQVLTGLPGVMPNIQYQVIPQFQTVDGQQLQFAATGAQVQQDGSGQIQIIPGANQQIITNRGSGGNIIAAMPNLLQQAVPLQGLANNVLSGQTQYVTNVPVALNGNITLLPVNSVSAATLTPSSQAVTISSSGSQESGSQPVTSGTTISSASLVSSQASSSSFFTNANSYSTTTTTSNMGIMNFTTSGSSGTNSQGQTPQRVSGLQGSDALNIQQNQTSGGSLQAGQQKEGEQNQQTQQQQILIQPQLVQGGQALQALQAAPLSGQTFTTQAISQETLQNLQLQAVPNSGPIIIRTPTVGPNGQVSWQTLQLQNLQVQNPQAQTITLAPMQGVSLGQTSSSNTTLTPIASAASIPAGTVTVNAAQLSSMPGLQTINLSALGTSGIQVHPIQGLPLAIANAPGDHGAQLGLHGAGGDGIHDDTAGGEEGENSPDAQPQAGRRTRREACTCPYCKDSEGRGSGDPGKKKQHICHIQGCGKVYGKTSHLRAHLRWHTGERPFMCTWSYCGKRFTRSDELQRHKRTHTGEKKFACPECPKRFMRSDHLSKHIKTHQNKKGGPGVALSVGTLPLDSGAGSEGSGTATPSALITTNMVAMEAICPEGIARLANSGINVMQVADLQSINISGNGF
Chain of Signal transducer and activator of transcription 3 (Homo sapiens) (P40763 whole entry, looked up): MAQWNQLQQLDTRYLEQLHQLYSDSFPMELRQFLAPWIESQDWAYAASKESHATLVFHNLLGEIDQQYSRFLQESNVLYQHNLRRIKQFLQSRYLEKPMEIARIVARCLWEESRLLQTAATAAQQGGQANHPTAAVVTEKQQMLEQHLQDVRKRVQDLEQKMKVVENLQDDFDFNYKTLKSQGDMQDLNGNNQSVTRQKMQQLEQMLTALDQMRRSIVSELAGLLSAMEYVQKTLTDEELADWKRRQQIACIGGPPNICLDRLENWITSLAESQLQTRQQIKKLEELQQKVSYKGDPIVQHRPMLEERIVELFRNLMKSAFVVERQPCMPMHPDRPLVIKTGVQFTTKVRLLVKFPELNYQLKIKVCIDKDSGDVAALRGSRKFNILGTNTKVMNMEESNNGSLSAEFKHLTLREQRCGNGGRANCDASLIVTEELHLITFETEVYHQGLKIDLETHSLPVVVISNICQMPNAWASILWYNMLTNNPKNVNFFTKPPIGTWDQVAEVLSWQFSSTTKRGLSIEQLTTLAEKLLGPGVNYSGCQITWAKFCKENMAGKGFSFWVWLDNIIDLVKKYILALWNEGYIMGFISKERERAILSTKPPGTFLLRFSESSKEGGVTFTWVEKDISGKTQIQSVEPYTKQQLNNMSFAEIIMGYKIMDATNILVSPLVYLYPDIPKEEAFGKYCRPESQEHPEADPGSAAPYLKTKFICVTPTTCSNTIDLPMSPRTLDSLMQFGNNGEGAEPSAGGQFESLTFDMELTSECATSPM

The term AC50 denotes the concentration giving half of the maximal activity seen. `CCCCCCCCCC[N+](C)(C)[O-]`: the AC50 in [1] is 79 µM (active). In addition, the call in [2], in [3], in [4], in assay [5], in assay [6] and in assay [7] was inactive. Further, the outcome in [8] and in assay [9] was inactive.

`CCCCCCCC(=O)OC`: the call in assay [1], in [2], in assay [3], in assay [4], in assay [5] and in [6] was inactive. Besides, the molecule was called inactive in [7] and in [9].

As to `CC(C)c1cccc(C(C)C)c1`, the molecule was classed as inactive in [1], in assay [2], in assay [3], in assay [4], in assay [5] and in [6]. Moreover, the outcome in assay [7], in assay [8] and in assay [9] was inactive.

As for `Cc1cn([C@H]2C=C[C@@H](CO)O2)c(=O)[nH]c1=O`, the call in [1], in [2], in assay [3], in assay [4], in [5] and in assay [6] was inactive. For the same molecule, the call in assay [7] and in assay [9] was inactive.

Turning to `CC(C)(O)c1ccc(CNC(=O)c2cccnc2Oc2ccc(F)cc2)cc1`, the half-maximal activity concentration (AC50) was 7.12 µM (active) in [1] and 44.6 µM (active) in assay [5]. The molecule was classed as inactive in [2], in [3], in [4], in assay [6], in [7] and in [9].

As to `O=C(O)c1cccnc1`, the result in assay [1], in [2], in assay [3], in assay [4], in assay [5] and in [6] was inactive. Besides, the molecule was classed as inactive in [7], in assay [8] and in [9].

Take `O=C(O)c1[nH]n(-c2ccc(S(=O)(=O)O)cc2)c(=O)c1N=Nc1ccc(S(=O)(=O)O)cc1`: the AC50 in assay [1] was 69.5 µM (active). Besides, the outcome in assay [2], in assay [3], in assay [4], in assay [5], in assay [6] and in assay [7] was inactive. The outcome in [9] was inactive.

For `CC(C)OC(=O)C(C)(C)Oc1ccc(C(=O)c2ccc(Cl)cc2)cc1`, the AC50 in assay [1] is 12.3 µM (active); in assay [2] it was 27.5 µM (active); in assay [7], 22.6 µM (active). Moreover, the molecule was classed as inactive in [3], in assay [4], in assay [5], in assay [6], in assay [8] and in [9].

With `Oc1ccccc1O`, the result in assay [1], in assay [3], in assay [4], in [5], in assay [6] and in assay [7] was inactive. The result in [8] and in assay [9] was inactive. Besides, the concentration at half-maximal activity (AC50) in [2] was 23.2 µM (active).

With `CCCCc1nc2cccnc2n1Cc1ccc(-c2ccccc2-c2nnn[nH]2)cc1`, the half-maximal activity concentration (AC50) in [1] was 27.2 µM (active). The molecule was classed as inactive in [2], in assay [3], in assay [4], in assay [5], in [6] and in assay [7]. Further, in [9], the outcome was inactive.

Turning to `Nc1nc(=S)c2[nH]cnc2[nH]1`, the AC50 in [1] was 100 µM (active). The result in [2], in [3], in assay [4], in [5], in [6] and in assay [7] was inactive. The molecule was called inactive in assay [8] and in [9].

`O=C(O)CN(CC(=O)O)CC(=O)O`: the molecule was classed as inactive in assay [1], in [2], in [3], in assay [4], in assay [5] and in [6]. Further, the result in [7], in assay [8] and in [9] was inactive.

For the molecule `c1ccc2occc2c1`, the molecule was called inactive in assay [1], in assay [2], in assay [3], in assay [4], in assay [5] and in [6]. Also, the molecule was called inactive in [7], in assay [8] and in assay [9].

With `CCCCCCC(CCCCCCCCCCC(=O)OCC(COC(C)=O)OC(C)=O)OC(C)=O` (stereo unspecified), the AC50 in assay [1] was 50 µM (active). Further, the result in [2], in assay [3], in assay [4], in assay [5], in [6] and in assay [7] was inactive. Moreover, in [9], the call was inactive.

As to `CCC(C)N(C)C(=O)c1cc2ccccc2c(-c2ccccc2Cl)n1` (stereo unspecified), the values for the AC50 in assay [1], in assay [2] and in [7] were 0.135 µM (active), 46.9 µM (active) and 44.3 µM (active), respectively. Further, the outcome in assay [3], in assay [4], in [5], in assay [6] and in assay [9] was inactive.

Regarding `CCc1cc(C2=C(C(=O)O)N(c3ccccc3C(F)(F)F)S(=O)(=O)c3ccccc32)cc2c1OCO2`, the AC50 in assay [1] is 2.14 µM (active); in assay [4] it was 59 µM (active); in [5], 26.6 µM (active). The outcome in assay [2], in assay [3], in [6], in assay [7] and in assay [9] was inactive.

Consider `CC(C)(C)c1ccccc1`, for which the molecule was classed as inactive in [1], in [2], in [3], in [4], in assay [5] and in assay [6]. Moreover, the call in assay [7] and in [9] was inactive.

Turning to `O=C(Oc1ccccc1)c1cccc(C(=O)Oc2ccccc2)c1`, the outcome in [1], in assay [2], in [3], in assay [4], in assay [5] and in assay [6] was inactive. Moreover, the result in assay [7] and in assay [9] was inactive.

For the molecule `CCCCC(CC)COC(=O)CCCCCCCC(=O)OCC(CC)CCCC` (stereo unspecified), the molecule was called inactive in assay [1], in assay [3], in assay [4], in assay [5], in assay [6] and in [7]. For the same molecule, the outcome in assay [9] was inactive.

As for `CCCCCCCCCCCCCCCCO`, the call in [1], in assay [2], in [3], in assay [5], in [6] and in [7] was inactive. Also, the call in assay [9] was inactive.

For the molecule `CC(=O)CC(c1ccccc1)c1c(O)c2ccccc2oc1=O` (stereo unspecified), the concentration at half-maximal activity (AC50) in [1] is 59.1 µM (active) and 59.7 µM (active). In addition, the molecule was classed as inactive in assay [2], in assay [3], in [5], in [6], in [7] and in assay [9].

On to `CCc1nc(N)nc(N)c1-c1ccc(Cl)cc1`, for which the outcome in [1], in assay [3], in [5], in assay [6] and in [9] was inactive. The half-maximal activity concentration (AC50) was 42.5 µM (active) in assay [2], 100 µM (active) in assay [7] and 60.1 µM (active) in assay [8].

Values taken from PubChem BioAssay (EPA / NIEHS).
